Measured values: PubChem BioAssay (NCI)
About 79,000 compounds went through this panel and 15% of them were active in at least one assay; those are over-represented in the sample as a whole. The source made the active and inactive calls. No stated cut-off is given here; in the data, active means growth inhibition above about 70%; inactive means the rest.

Key:
[1] = NCI Yeast Anticancer Drug Screen. Data for the rad50 strain (AID 155);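 further: 0% = growth of vehicle-only cultures of the same strain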; details: S. cerevisiae rad50 strain growth inhibition; at 50.0 µM; active compounds read high
How it was run: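 Compounds were tested on a yeast strain with an engineered DNA damage repair alteration; the reported value is growth inhibition normalised to vehicle treatment.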

[2] = NCI Yeast Anticancer Drug Screen. Data for the mec2-1 strain (AID 157); details: S. cerevisiae mec2-1 strain, at 50.0 µM, active compounds read high
How it was run: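 Test agents were screened against the mec2-1 yeast strain, with defined DNA repair or cell cycle alteration. Growth was scored as inhibition against vehicle-only controls.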

[3] = NCI Yeast Anticancer Drug Screen. Data for the sgs1 mgt1 strain (AID 161);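 further: 0% = growth of cultures given vehicle only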; details: S. cerevisiae sgs1 mgt1 strain, at 50.0 µM, active compounds read high
How it was run: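 Genetically altered yeast, compound exposure, growth inhibition relative to vehicle.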

[4] = NCI Yeast Anticancer Drug Screen. Data for the cln2 rad14 strain (AID 165);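 further: 0% = growth equal to vehicle treated cultures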; details: S. cerevisiae cln2 rad14 strain, at 50.0 µM, active compounds read high
How it was run: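 Growth of compound-exposed yeast (cln2 rad14 genotype) measured and expressed as inhibition relative to vehicle.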

[5] = NCI Yeast Anticancer Drug Screen. Data for the bub3 strain (AID 167); details: S. cerevisiae bub3 mutant strain, at 50.0 µM, active compounds read high
How it was run: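 Growth of a checkpoint-deficient yeast mutant is measured after compound exposure. Values represent inhibition relative to vehicle.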

[6] = NCI Yeast Anticancer Drug Screen. Data for the mlh1 rad18 strain (AID 175); details: S. cerevisiae mlh1 rad18 strain growth inhibition; at 50.0 µM; active compounds read high
How it was run: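 In this whole-cell yeast screen, a strain with altered DNA damage repair is challenged with compound, and its growth is measured against matched vehicle-treated controls.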

Measured: growth inhibition

CON(C)S(=O)c1ccc([N+](=O)[O-])cc1 (stereo not given)
inactive: [1] 29.8% | [2] 19.1% | [3] 5.45% | [4] -15.6% | [5] -6.05% | [6] 22.1%

COc1cc(C2C3=C(CCCC3=O)N(c3ccc(C)cc3)C3=C2C(=O)CCC3)c([N+](=O)[O-])cc1OC
inactive: [1] -10.8% | [2] -4.2% | [3] 2.65% | [4] 2.2% | [5] 4.3% | [6] -0.3%

O=C1CC2CC1C1CC(Br)C(Br)C21 (stereo not given)
inactive: [1] -2.9% | [2] -17.3% | [3] -8.8% | [4] -4.85% | [5] -15.7% | [6] -1.1%

NNC(=O)Sc1ccccc1
inactive: [1] -14.8% | [2] 9.65% | [3] -12.8% | [4] -31.9% | [5] -12.3% | [6] -0.45%

C1CCC(C2CCCC[N-]2)[N-]C1.C1CCC(C2CCCC[N-]2)[N-]C1.[Cl][Ru][Cl] (stereo not given)
inactive: [1] 47% | [2] 8.55% | [3] 29.1% | [4] 6.8% | [5] -0.75% | [6] 18.9%

COC(=O)CCc1cc(=O)oc2c3c(cc(OC)c12)OC1OC(=O)CC31 (stereo not given)
inactive: [1] -24% | [2] -22.3% | [3] -19.1% | [4] 6.4% | [5] -20.1% | [6] -7.25%

CCOC(=O)c1nc(N)c2c(CC#N)nn(C)c2n1
inactive: [1] 2.35% | [2] -15.4% | [3] 8.3% | [4] -9.75% | [5] 9.95% | [6] -16.4%

COC(=O)C(CS)NC(=O)CNC(=O)CNC(=O)C(CCCCNC(=O)OCc1ccccc1)NC(=O)CNC(=O)C(CSC(c1ccccc1)(c1ccccc1)c1ccccc1)NC(=O)OCc1ccccc1 (stereo not given)
inactive: [1] -16.2% | [2] 2.75% | [3] -10.7% | [4] -17.2% | [5] -25.2% | [6] 0.2%

O=C(O)C1CCC(=O)N1Cc1ccccc1 (stereo not given)
inactive: [1] 1.35% | [2] -5.5% | [3] -7.75% | [4] -18% | [5] -7.05% | [6] -8.35%

CCCNc1ncnc2ncn(C)c12
inactive: [1] 12.4% | [2] -1.6% | [3] -12.9% | [4] 5.05% | [5] 7.35% | [6] 0.35%

Clc1ccc(C2=CSC3=NCCN23)cc1
inactive: [1] 3.45% | [2] -1.4% | [3] -9.55% | [4] -97.3% | [5] 16.4% | [6] 1.25%

COc1cc2c[n+](C)c3ccccc3c2cc1OC
inactive: [1] 4.75% | [2] 12% | [3] -16.6% | [4] -7.3% | [5] -21.1% | [6] -6.35%

CCCN(CCC)S(=O)(=O)c1ccc(NC(=O)OC(c2ccccc2)(c2ccccc2)c2ccccc2)cc1
inactive: [1] 24.1% | [2] -4.3% | [3] 5.4% | [4] 7.95% | [5] -3.7% | [6] 0.95%

Cc1ccc(Br)cc1C(=O)O
inactive: [1] 20.8% | [2] 2.25% | [3] 15.2% | [4] 13.8% | [5] -6.1% | [6] 15.4%

C=CCOC(=O)/C=C\c1ccccc1OC
inactive: [1] 23.9% | [2] 6.45% | [3] 16.6% | [4] -39.9% | [5] 14.8% | [6] -3.3%

CC/C=C/CC(=O)NCc1ccc(O)c(OC)c1
inactive: [1] 5.45% | [2] -1.15% | [3] -7.95% | [4] 48.3% | [5] -2.9% | [6] -16.7%

O=C(O)CCc1ccccc1-c1ccccc1C(=O)O
inactive: [1] 4% | [2] 1.45% | [3] -2.45% | [4] 8.8% | [5] 0.35% | [6] 31.4%

O=C(O)CCC1CCc2cccc(O)c2C1=O (stereo not given)
inactive: [1] 8.4% | [2] 3.3% | [3] 2.25% | [4] 15.6% | [5] 6.5% | [6] -3.45%

CCCC/C(=N/O)c1ccccc1
inactive: [1] 7.4% | [2] 0.7% | [3] -2.65% | [4] -9.1% | [5] -21.6% | [6] -6.95%

CC(C)COC1=CC(=O)c2ccccc2C1=O
inactive: [1] 16.4% | [2] 17.4% | [3] 18.6% | [4] -1.05% | [5] 35% | [6] -7%

O=C(O)c1c2c(cc3c(=O)c4ccccc4[nH]c13)CCCC2
inactive: [1] -5.65% | [2] -16.4% | [3] 18.7% | [4] 7.25% | [5] -15.7% | [6] 5.2%

CCN(CC)CCC1CC/C(=C\c2ccc(OC)cc2)C1=O (stereo not given)
inactive: [1] 18.3% | [2] -4.35% | [3] 27.9% | [4] 21.1% | [5] -2.45% | [6] 21.9%

C=CCc1ccc(OC(=O)CC)c(OC)c1
inactive: [1] -8.1% | [2] -22.4% | [3] -16.4% | [4] -8.75% | [5] -10.8% | [6] -9.95%

O=c1oc2ccccc2cc1-n1nnc2cc([N+](=O)[O-])ccc21
inactive: [1] 39% | [2] 24.1% | [3] 25.8% | [4] -25.6% | [5] 12.8% | [6] 26.8%

[CH3][Ge]([Cl])([c]1ccccc1)[c]1cccc2ccccc12 (stereo not given)
inactive: [1] 25.2% | [2] 12.4% | [3] 10.8% | [4] 10.2% | [5] -0.15% | [6] 7.5%

CN(C)Cc1cc(C(C)(C)CC(C)(C)C)cc(Br)c1O
inactive: [1] 33% | [2] 21.4% | [3] 30.6% | [4] 28.8% | [5] 39.7% | [6] 26.9%

c1ccc(CCN2CCN(CCc3ccccn3)CC2)nc1
inactive: [1] 6.25% | [2] 6% | [3] -6.95% | [4] -19.6% | [5] 3.8% | [6] 0.2%

CC[n+]1ccc(/C=C\c2c(Cl)cccc2Cl)cc1
inactive: [1] -1.45% | [2] -17.6% | [3] 5.65% | [4] 3% | [5] 7.8% | [6] 12.1%

Cn1c(=O)c2cc(O)cnc2n(C)c1=O
inactive: [1] 4.8% | [2] -5.8% | [3] 0.3% | [4] -14.7% | [5] -7.35% | [6] -3%

C=CCNC(=S)N/C=C(/C#N)C(=O)OC
inactive: [1] 1.85% | [2] -9.75% | [3] -16.5% | [4] 21.6% | [5] -8% | [6] 15.7%

CC12O[C@H](c3ccccc3)[C@H](c3ccccc3)N1C(=O)C1(C(=O)OCc3ccccc3)CC12 (stereo not given in full)
inactive: [1] 11.3% | [2] -7.35% | [3] 6.4% | [4] 2.15% | [5] -7.05% | [6] -3.45%

CC(C)CNC(=S)N/N=C/c1ccc(C(C)C)cc1
inactive: [1] -19.6% | [2] -13.4% | [3] -8.4% | [4] -46.2% | [5] -13.1% | [6] -28.1%

O=C(Nc1nc2ncn(CC(COc3ccccc3)OC(=O)c3ccccc3)c2c(=O)[nH]1)c1ccccc1 (stereo not given)
inactive: [1] -9.85% | [2] 9.55% | [3] 6.5% | [4] 15.2% | [5] 12.2% | [6] -6.65%

O=C(c1ccccc1)c1ccc(C(=O)c2ccccc2)cc1
inactive: [1] -0.35% | [2] -1.85% | [3] -19.2% | [4] -6.15% | [5] -9.35% | [6] -19.3%

C=CCOCn1ccc(N)nc1=O
inactive: [1] -3.3% | [2] -0.55% | [3] 1.8% | [4] 7% | [5] -6.05% | [6] -2.95%

Cc1c(C(=O)O)c2cc3ccccc3cc2c(=O)n1C
inactive: [1] -22.1% | [2] -34.6% | [3] -10.1% | [4] -40.6% | [5] -23.9% | [6] -35%

CCOC(=O)/C(C#N)=N\Nc1ccccc1
inactive: [1] -15.5% | [2] 14.6% | [3] -1.7% | [4] -25.3% | [5] -1.85% | [6] -12.9%

CCOC(=O)NC(NC(=O)OCC)c1ccc2c(c1)OCO2
inactive: [1] -38.5% | [2] 17.4% | [3] 17.1% | [4] -11.8% | [5] 5.75% | [6] 3.8%

CC(C)OC(=O)CC#N
inactive: [1] -4.55% | [2] -9.55% | [3] -7.7% | [4] -28.7% | [5] 0.6% | [6] 14.8%

O=C(Nc1ccc(Br)cc1)OCC1CC2C=CC1C2 (stereo not given)
active: [2] 70.8% | [3] 79.9%
inactive: [1] 43.5% | [4] 42% | [5] 33.9% | [6] 47.4%
